Results published in the supplement of paper PMC6555819.

How the values were obtained:
Assay in all cases: PBM binding z-score (relative to random genomic background probes); higher = stronger binding; sequences stand for … in GC…GCGATTGACAGCGTAGAATGAAGG
[1] = system: RARb homodimer (NR concentration 270 nM)
Summary of the method: (§1)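 Custom Agilent 4×180K protein-binding microarrays carried double-stranded probes. Their 34-nt variable regions held direct-repeat seeds, single-nucleotide variants, half-site ablations and random human genomic background sequences. Arrays were incubated 1 h with ligand-free nuclear receptor dimers in PBS pH 7.4, 2% milk, 0.02% Triton X-100, 1 mM DTT, 0.2 mg/mL BSA and 0.4 mg/ml salmon testes DNA. Antibodies against each partner (one per run) detected binding, and scanned fluorescence was regression-normalized. Binding z-scores use random background probes as reference.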

[2] = system: RARg:RXRa (NR concentration 270 nM, RXRa partner concentration 90 nM)
Summary of the method: as §1

[3] = system: RARg homodimer (NR concentration 270 nM)
Summary of the method: as §1

[4] = system: RXRa DBDmut IVT, anti-RXR (DBD mutation: RXRa K156A/R161A, NR concentration 90 nM)
Summary of the method: as §1

[5] = system: RXRa homodimer (NR concentration 180 nM)
Summary of the method: as §1

[6] = system: THRa:RXRa (NR concentration 90 nM, RXRa partner concentration 90 nM)
Summary of the method: as §1

[7] = system: THRa homodimer (NR concentration 90 nM)
Summary of the method: as §1

[8] = system: VDR homodimer (NR concentration 270 nM)
Summary of the method: as §1

Row | Sequence | PBM binding z-score [1] | PBM binding z-score [2] | PBM binding z-score [3] | PBM binding z-score [4] | PBM binding z-score [5] | PBM binding z-score [6] | PBM binding z-score [7] | PBM binding z-score [8]
1 | GGAACGAGGGCAAAGTTGATAGAATCTGTCGACG | 1.19 | 2.18 | 1.77 | 2.54 | 2.06 | 1.39 | -0.286 | 1.42
2 | ATCGAAAGGTCGAGGTGAGTACAGAGAAAGGGAA | 2.93 | 4.39 | 4.17 | 0.83 | 3.89 | 3.1 | 0.817 | 1.13
3 | AGAACGAGGGCACGCTTAGTTGATAGCAGAGTAG | 1.38 | 1.76 | 2.33 | 2.1 | 1.42 | 1.94 | 0.257 | 0.561
4 | GCAGACAGGTGAAACGTAGGTAACTCAGGGTGGC | 0.622 | 0.956 | 0.393 | -0.48 | 0.858 | 1.2 | -0.606 | -0.684
5 | TCTTGTTGATCAACAGGAGGTTAAGAAAGATCGA | 0.286 | 0.304 | 0.198 | 0.0758 | 0.644 | 0.723 | -0.731 | -0.304
6 | TCATATAGGTAAATGCTAGGTGAAAGTCCGATCT | 0.629 | 0.482 | 0.503 | 1.42 | 0.567 | 1.39 | 0.441 | 0.42
7 | CTCGAAAGGTCGGTCGAGGTGAGTATACGGATAA | 2.4 | 3.1 | 3.3 | 0.728 | 2.47 | 5.04 | 0.386 | 0.0425
8 | ATCTCGAGGTAAAGTTCAGTGAAAGATCGATAGA | 2.23 | 2.68 | 2.72 | 0.929 | 1.7 | 1.71 | -0.0248 | 1.71
9 | TCTTGTGGATCAAGCAGGTTAAGAAAGCCTGAGT | 0.266 | -0.132 | -0.515 | 0.604 | 0.211 | 0.309 | -0.303 | 0.15
10 | GGAACGAGGGCAAAGTTGATAGCATCTGTCGACG | 1.33 | 2.18 | 1.82 | 2.76 | 2.22 | 1.25 | -0.111 | 1.21
11 | CCTCACGGGTCAAGGTTATAGCACGGGTGGTACG | 3.31 | 4.6 | 4.55 | -0.168 | 4.92 | 2.82 | 0.624 | 1.18
12 | CAAACTAGGTAAAGAGGTCAAAGTCCGCTTCCCG | 4.1 | 5.02 | 4 | 2.13 | 5.62 | 3.75 | 1.47 | 4.05
13 | ATATGTAGATTAAGGGTCATTCAGGTTGGTTCGC | 3.42 | 3.56 | 2.52 | 2.22 | 4.48 | 3.17 | 1.19 | 4.19
14 | AGTCAAAGTTCAGGACGAGGTAACTTAAAGCACG | 3.3 | 4.79 | 5.03 | 3.03 | 3.16 | 3.94 | 1.7 | 2.28
15 | TCTTGTGGATCAATAGAGGTTAAGAAAGTGCGCT | 1.26 | 0.875 | 0.534 | 0.749 | 1.22 | 2.23 | -0.3 | 0.314
16 | GCTGCTAGGTCAGGTTGGTCACCTAACGGGTACG | 2.81 | 2.67 | 3.43 | 0.0556 | 1.44 | 2.17 | 1.04 | 0.477
17 | GCGACTGGGGTATCAGCAGGTTACCATAACTTAA | 0.852 | 0.223 | -0.199 | -0.351 | 0.229 | 1.82 | -0.0503 | -0.333
18 | TCTTGTAGAGCAACAGGAGGTTAAGAAAGATCGA | 0.136 | 0.269 | 0.0354 | 0.0247 | 0.479 | 0.705 | -0.732 | -0.241
19 | TCGAGTAGATTAGTCGGGGCATTCAGCCAACATA | -0.464 | -0.658 | -0.665 | 0.38 | -0.393 | -0.269 | -0.485 | -0.548
20 | ACAGCCAGGTGAGTGAAGGTAACTCAGCTGGACG | -0.424 | -0.155 | -0.0105 | -0.98 | -0.177 | 1.46 | -0.534 | -0.751
21 | GGAACGAGGGCACAGTTGATAGCATCTGTCGACG | 0.918 | 1.28 | 1.61 | 1.69 | 0.922 | 1.08 | -0.317 | 0.774
22 | AGAAAGAGGTTACCAAAGATCAGGGAAACGCTTG | 1.03 | 2.51 | 1.84 | 0.282 | 3.17 | 1.91 | -0.577 | -0.0812
23 | TCCAGTAGGTTAGTCGGGGCATTCAGCCAACATA | 0.924 | 0.125 | 0.158 | 1.18 | 0.345 | 1.19 | 0.383 | 0.673
24 | CCGACAGGGGCAAAGGTTACCATACTCAGTACGA | 2.32 | 3.95 | 2.17 | 1.26 | 5.03 | 2.17 | -0.142 | 0.724
25 | AGAATGAGGTTATACGTAGTTCAGGGAAGAAAGT | 1.63 | 3.82 | 1.45 | 1.54 | 2.57 | 2.55 | 0.588 | 1.61
26 | ATCGAAAGGTCGCGAGGTGAGTATACAGAAAGGC | 3.4 | 5.11 | 4.94 | 0.903 | 5.7 | 3.45 | 0.86 | 0.971

Row | Sequence | PBM binding z-score [1] | PBM binding z-score [2] | PBM binding z-score [3] | PBM binding z-score [4] | PBM binding z-score [5] | PBM binding z-score [6] | PBM binding z-score [7] | PBM binding z-score [8]
27 | TCTAGCAGGCTAGAGGGTCACTCAAGAGGTACGG | 2.47 | 2.08 | 1.81 | 0.0423 | 2.42 | 1.59 | -0.445 | 0.31
28 | CCTACTGGGCCATCAGGTCATGGATATCAACGTT | 2.95 | 2.25 | 2.22 | -0.124 | 1.66 | 3.47 | 3.47 | 0.959
29 | CCTAGTTGGTCAGGAGGACACACACCGGATATGA | 1.58 | 1.2 | 1.73 | -0.252 | 0.276 | 1.28 | 1.43 | 0.975
30 | ATATGTAGGTTACATCCGGGACATTCAGGCTATG | 0.852 | 1.56 | 1.27 | 0.669 | 1.27 | 2.66 | 1.46 | 0.967
31 | TCGAGTGGGTTAGTCGGGGCATTCAGCCAACATA | 0.697 | -0.203 | -0.276 | 0.51 | -0.199 | 1.18 | 0.456 | 0.85
32 | GCTAGCAGGCCATTTGAGTCACTCAATGACGGGC | -0.381 | -0.0759 | 0.0765 | -0.0136 | -0.11 | 0.249 | -1.02 | -0.525
33 | CAAACTCGGTCACAGAGGTCAAAGTCCGTGCGTA | 5.29 | 6.57 | 6.96 | 2.49 | 6.63 | 4.04 | 1.73 | 5.74
34 | AATACAGGGTCATCGCAGGCCAGAGTACGCACAG | 3.53 | 5.41 | 5.21 | 3.48 | 6.8 | 4.75 | 1.42 | 3.55
35 | CGAACTAGGTCAGAACAGGAAAGTGAAGGATGAT | 1.61 | 2.35 | 2.9 | 0.506 | 1.07 | 1.29 | 0.124 | -0.115
36 | TCGAGTAGGTTAGGGGCATGCAGAATGGCGTCGA | 1.07 | 0.351 | 0.462 | 0.22 | 0.663 | 0.973 | 0.12 | 0.0612
37 | TAGCCTAGGTCATGCGGGCCACTATAGTGTCGGC | 2.97 | 4.13 | 4.41 | 0.662 | 3.23 | 3.15 | 0.932 | 1.08
38 | AGTCAAAGTTCACTAGGTGACGTAAGATTCAGCT | 4 | 5.11 | 5.68 | 4.42 | 3.96 | 2.33 | 0.0713 | 3.73
39 | CCTACTGGGCCAAAGGTCACTGATTCCAATGCTC | 4.91 | 6.24 | 5.46 | 0.634 | 7.03 | 3.42 | 1.29 | 1.88
40 | GCGACTGGGGCAAAGCAGGTAACCATAAGGTTGG | 0.207 | 0.0978 | 0.448 | -0.914 | 0.117 | 2.89 | -0.129 | -0.329
41 | CCATACAGGTGAAAGGTAACTCAGTCTGGTACGC | 0.92 | 1.41 | 0.917 | 0.261 | 2.32 | 1.08 | 0.069 | -0.101
42 | TGATATAGGTAATACAGGTGAAAGTCGGCATCTA | 0.513 | 0.793 | 0.583 | -0.27 | 1.12 | 0.952 | 0.267 | 0.316
43 | GCTCGGAGGACAAGGCCAGAGCTTTGTCCGTAGA | 0.141 | -0.322 | -0.004 | -1.09 | -1.17 | 0.254 | -0.595 | -0.801
44 | ACGTACGGGTCAACGAGGTTATAGCACGCGTATA | 3.58 | 5.69 | 5.07 | 2.07 | 6.3 | 4 | 0.75 | 3.93
45 | CCTATTGGGCCAAAAAGGTCATTGATGCCGATAA | 4.34 | 4.44 | 4.07 | 0.773 | 4.53 | 3.25 | 0.389 | 2.18
46 | TCGAGTACGTTAGGGGCATTCAGAATGGCGTCGA | 0.267 | 0.169 | -0.0328 | 3.64 | 0.3 | 0.637 | -0.622 | 5.05
47 | ACAAACAGGTGATGAAGGTAACTCAGGCTATCAT | 0.731 | 0.443 | 0.626 | 0.298 | 0.602 | 1.19 | 0.203 | 0.203
48 | GCTTACGGGTCATAGGTTATAGCATGAATAGAAT | 2.49 | 4.99 | 3.83 | 2.34 | 6.22 | 2.9 | 0.18 | 0.952
49 | AATATTAGTTGAGACGAGGGCAACCGATAGGTTG | 1.28 | 0.902 | 0.922 | 0.47 | 0.883 | 2.64 | 0.504 | 1.73
50 | CCTTACGGGTCACTGACAGGCTATAGCATTTGGA | 2.85 | 5.13 | 4.79 | 1.86 | 5.2 | 2.41 | -0.00278 | 0.687
51 | CCAGACAGGTGAGCAGGTAACTCAGCCTCGATTA | 0.399 | 0.113 | 0.308 | -0.0126 | -0.115 | 0.218 | 0.165 | -0.319
52 | CGAACTAGGTCATGGACAGTGAATCTCCGCACGC | 2.85 | 3.94 | 4.35 | 1.84 | 3.21 | 2.94 | 1.16 | 0.367
